Test results: PubChem BioAssay (NCATS)
Values joined by “and” are separate entries in the source; they are usually repeats but may differ in a detail not shown here. Equal entries are not always repeated. Records with an inconclusive call do not appear. Active and inactive are the calls of the source. The call rests on the fitted dose curve; in most records, active means well fitted curve in the direction sought with a large enough effect; inconclusive means small, poorly fitted or top-dose-only effect, or another doubt; inactive means no such curve, though single readings can be large; an effect the other way counts as inactive or inconclusive.

How the values were obtained:
KB-3-1 = assay: Cytotoxic Profiling of Annotated Libraries Using Quantitative High-Throughput Screening (AID 1296008); settings: Five cell lines viability, CellTiter-Glo ATP luminescence, 48-72 h; max response: active compounds read low; further: nearly all actives have a fitted effect of over 60% in size
Outline: (§1)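 Cytotoxicity was measured as CellTiter-Glo ATP luminescence, read after 10 min at room temperature. Compound treatment of the cells lasted 48 or 72 hr at 37 degrees Celsius in a qHTS format.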

NIH3T3 [1] = assay: as above; settings: Five cell lines viability, CellTiter-Glo ATP luminescence, 48-72 h; max response: active compounds read low
Outline: as §1

HACAT = assay: qHTS assay to identify novel small-molecules to repurpose for Merkel cell carcinoma treatment (AID 1296009); settings: MCC and control cell lines, CellTiter-Glo viability, 72 h; at 44.8 µM (top of the series) unless noted; further: nearly all actives have a fitted effect of over 60% in size
Outline: (§2)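 72 hr, 37 degree celsius; NPC 8-pt / MIPE 11-pt dose response; compound pinned in DMSO; CellTiter-Glo, 10 min RT, luminescence; normalized to no-cell and DMSO controls.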

MCC-13 = assay: as above; settings: MCC and control cell lines, CellTiter-Glo viability, 72 h; series mostly up to 46 µM
Outline: as §2

MCC-26 = assay: as above; settings: MCC and control cell lines, CellTiter-Glo viability, 72 h; series mostly up to 46 µM
Outline: as §2

MKL-1 = assay: as above; settings: MCC and control cell lines, CellTiter-Glo viability, 72 h; series mostly up to 46 µM
Outline: as §2

MKL-2 = assay: as above; settings: MCC and control cell lines, CellTiter-Glo viability, 72 h; series mostly up to 46 µM
Outline: as §2

UISO = assay: as above; settings: MCC and control cell lines, CellTiter-Glo viability, 72 h; series mostly up to 46 µM
Outline: as §2

WaGa = assay: as above; settings: MCC and control cell lines, CellTiter-Glo viability, 72 h; series mostly up to 46 µM
Outline: as §2

C33A = assay: Primary qHTS to identify gynecologic anti-cancer compounds using libraries of approved drugs and bioactive compounds (AID 1345084); settings: Gynecologic cancer cell panel viability, ATPlite luminescence, 48 h; series mostly up to 57.5 µM; further: nearly all actives have a fitted effect of over 55% in size
Outline: (§3)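 Cells, 1,000 per well, were allowed to settle for 16 h at 37 C before compound addition. Five concentrations were tested for 48 h, and viability was read by ATPlite luminescence after 15 min at room temperature.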

CAOV3 = assay: as above; settings: Gynecologic cancer cell panel viability, ATPlite luminescence, 48 h; series mostly up to 57.5 µM
Outline: as §3

CASKI = assay: as above; settings: Gynecologic cancer cell panel viability, ATPlite luminescence, 48 h; series mostly up to 57.5 µM
Outline: as §3

Es-2 = assay: as above; settings: Gynecologic cancer cell panel viability, ATPlite luminescence, 48 h; series mostly up to 57.5 µM
Outline: as §3

HeLa = assay: as above; settings: Gynecologic cancer cell panel viability, ATPlite luminescence, 48 h; series mostly up to 57.5 µM
Outline: as §3

Hek293T [2] = assay: as above; settings: Gynecologic cancer cell panel viability, ATPlite luminescence, 48 h, control line for the selectivity index; series mostly up to 57.5 µM
Outline: as §3

JEG-3 = assay: as above; settings: Gynecologic cancer cell panel viability, ATPlite luminescence, 48 h; series mostly up to 57.5 µM
Outline: as §3

OV90 = assay: as above; settings: Gynecologic cancer cell panel viability, ATPlite luminescence, 48 h; series mostly up to 57.5 µM
Outline: as §3

HEK293T [3] = assay: qHTS assay to identify novel small-molecules to repurpose for Merkel cell carcinoma treatment (AID 1296009); settings: MCC and control cell lines, CellTiter-Glo viability, 72 h; at 44.8 µM (top of the series) unless noted; further: nearly all actives have a fitted effect of over 60% in size
Outline: as §2

NIH3T3 [4] = assay: as above; settings: MCC and control cell lines, CellTiter-Glo viability, 72 h; at 44.8 µM (top of the series) unless noted
Outline: as §2
On the % scale 0 is the no-effect control and ±100 the full control effect.

O=P1(N(CCCl)CCCl)NCCCO1 (stereo not drawn)
inactive: max response (KB-3-1) 2.64% and 7.08% | max response (NIH3T3 [1]) -16.8% and -12.6% | outcome (HACAT) | outcome (MCC-13) | Potency (MCC-26) | Potency (MKL-1) | Potency (MKL-2) | Potency (UISO) | Potency (WaGa) | Potency (C33A) | outcome (CAOV3) | outcome (CASKI) | Potency (Es-2) | Potency (HeLa) | outcome (Hek293T [2]) | outcome (JEG-3) | Potency (OV90)

O=C1c2ccccc2C(=O)c2ccccc21
inactive: max response (KB-3-1) -11.4% | max response (NIH3T3 [1]) -2.39% | outcome (HACAT) inactive [at 17.4 µM] | outcome (HEK293T [3]) inactive [at 17.4 µM] | outcome (MCC-13) | Potency (MCC-26) | Potency (MKL-1) | Potency (MKL-2) | Potency (UISO) | Potency (WaGa) | Potency (C33A) | outcome (CAOV3) | outcome (CASKI) | Potency (Es-2) | Potency (HeLa) | outcome (Hek293T [2]) | outcome (JEG-3) | Potency (OV90)

Nc1ccc([As](=O)(O)O)cc1
inactive: max response (KB-3-1) -4.72% | outcome (NIH3T3 [1]) | outcome (MCC-13) | Potency (MCC-26) | Potency (MKL-1) | Potency (MKL-2) | outcome (NIH3T3 [4]) | Potency (UISO) | Potency (WaGa) | Potency (C33A) | outcome (CAOV3) | outcome (CASKI) | Potency (Es-2) | Potency (HeLa) | outcome (Hek293T [2]) | outcome (JEG-3) | Potency (OV90)

CC1(C)C(C=C(Cl)Cl)C1C(=O)OC(C#N)c1cccc(Oc2ccccc2)c1 (stereo not drawn)
inactive: max response (KB-3-1) 2.32% | outcome (NIH3T3 [1]) | outcome (HACAT) | outcome (MCC-13) | Potency (MKL-1) | Potency (MKL-2) | outcome (NIH3T3 [4]) | Potency (UISO) | Potency (WaGa) | Potency (C33A) | outcome (CAOV3) | outcome (CASKI) | Potency (Es-2) | Potency (HeLa) | outcome (Hek293T [2]) | outcome (JEG-3) | Potency (OV90)

CN1C(=O)CCS(=O)(=O)C1c1ccc(Cl)cc1 (stereo not drawn)
inactive: max response (KB-3-1) -6.09% and -6.07% | max response (NIH3T3 [1]) 2.05% and -20.3% | outcome (HACAT) | outcome (HEK293T [3]) | outcome (MCC-13) | Potency (MKL-1) | Potency (MKL-2) | Potency (UISO) | Potency (WaGa) | Potency (C33A) | outcome (CAOV3) | outcome (CASKI) | Potency (Es-2) | Potency (HeLa) | outcome (Hek293T [2]) | outcome (JEG-3) | Potency (OV90)

c1ccc(CN2CCNCC2)cc1
inactive: max response (KB-3-1) -8.52% | max response (NIH3T3 [1]) -5.38% | outcome (HACAT) inactive [at 155 µM] | outcome (MCC-13) | Potency (MCC-26) | Potency (MKL-1) | Potency (MKL-2) | Potency (UISO) | Potency (WaGa) | Potency (C33A) | outcome (CAOV3) | outcome (CASKI) | Potency (Es-2) | Potency (HeLa) | outcome (Hek293T [2]) | outcome (JEG-3) | Potency (OV90)
